Inconclusive results are not listed. Calls of active or inactive are those of the source. Calls follow the shape of the dose curve; as a rule, active = well fitted cell-killing curve with a large enough effect; inconclusive = small, poorly fitted or top-dose-only effect, or effect the other way; inactive = no such curve, though single readings can be large or run the other way.
The compounds below were run on JEG-3 (assay: Confirmatory qHTS for gynecologic anti-cancer compounds from libraries of approved drugs and bioactive compounds). Details: gynecologic cancer cell panel viability, ATPlite luminescence, 48 h; series mostly up to 57.6 µM; activity change, negative = viability loss: at the top concentration.
Summary of the method: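 Cells (1,000/well) plated 16 h, then exposed 48 h at 37 °C to 11 concentrations (1:3) from 57.5 uM to 0.977 nM. Viability by ATPlite luminescence after 15 min; IC50 derived, with HEK 293T used for selectivity index.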
In the case of `O=C(NOC[C@H](O)CO)c1ccc(F)c(F)c1Nc1ccc(I)cc1F`, the “activity change, negative = viability loss” value is reported as -5.57% (inactive). For `Cc1ccc(C(=O)Nc2ccc(CN3CCN(C)CC3)c(C(F)(F)F)c2)cc1C#Cc1cnc2cccnn12`, the Potency was 27.3 µM (active). With `CNC1CCC(N(Cc2cccc(-c3ccncc3)c2)C(=O)c2sc3ccccc3c2Cl)CC1` (stereo not drawn) the Potency was 27.3 µM (active). In the case of `CCC1C(=O)N(C)c2cnc(Nc3ccc(C(=O)NC4CCN(C)CC4)cc3OC)nc2N1C1CCCC1` (stereo not drawn), the Potency is reported as 0.0153 µM (active). With `CC(C)C[C@H](NC(=O)[C@H](CCc1ccccc1)NC(=O)CN1CCOCC1)C(=O)N[C@@H](Cc1ccccc1)C(=O)N[C@@H](CC(C)C)C(=O)[C@@]1(C)CO1` the Potency was 17.2 µM (active). `CC[C@@]1(O)C(=O)OCc2c1cc1n(c2=O)Cc2cc3cc(O)ccc3nc2-1` was tested, and the Potency was 0.217 µM (active). `C[C@@H](Oc1cc(-c2cnn(C3CCNCC3)c2)cnc1N)c1c(Cl)ccc(F)c1Cl` was tested, and the Potency was 21.7 µM (active). `Nc1ncn([C@@H]2O[C@H](CO)[C@@H](O)[C@H]2O)c(=O)n1` was tested, and the “activity change, negative = viability loss” value was -6.25% (inactive). With `COc1cccc2c1C(=O)c1c(O)c3c(c(O)c1C2=O)C[C@@](O)(C(=O)CO)C[C@@H]3O[C@H]1C[C@H](N)[C@H](O[C@@H]2CCCCO2)[C@H](C)O1` the Potency was 13.7 µM (active). `OCc1ccc(-c2ccc(-c3ccc(CO)s3)o2)s1` was tested, and the “activity change, negative = viability loss” value was -21.6% [at 19.5 µM] (inactive). For `COc1ccc2cc3[n+](cc2c1OC)CCc1cc2c(cc1-3)OCO2`, the Potency was 3.85 µM (active). `Cc1cnc(CNC(=O)c2c(=O)c3ccc(N4CCCN(C)CC4)nc3n3c2sc2ccccc23)cn1` was tested, and the activity change, negative = viability loss was -17.5% [at 10.6 µM] (inactive). In the case of `CCN(CC)CCNC(=O)c1c(C)[nH]c(/C=C2\C(=O)Nc3ccc(F)cc32)c1C`, the Potency is reported as 25.1 µM (active). With `Cc1nc(N)sc1-c1ccnc(Nc2ccc(N3CCOCC3)cc2)n1` the Potency was 13.7 µM (active). For `CNC(=O)CN1CCC(Oc2cc3c(Nc4cccc(Cl)c4F)ncnc3cc2OC)CC1`, the “activity change, negative = viability loss” value was -23.5% (inactive). `CN1C(=O)C(Cc2c[nH]c3ccccc23)NC1=S` (stereo not drawn) was tested, and the “activity change, negative = viability loss” value was -3.66% [at 19.5 µM] (inactive). For `Nc1ccc(-c2ccc3ncc4ccc(=O)n(-c5cccc(C(F)(F)F)c5)c4c3c2)cn1`, the Potency was 2.43 µM (active). In the case of `Nc1ncnc2c1ncn2[C@@H]1O[C@H](CO)C[C@H]1O`, the “activity change, negative = viability loss” value is reported as 23.9% (inactive). `COc1cc2c(Oc3ccc(-c4cnc(Nc5ccc(F)cc5)n(C)c4=O)cc3F)ccnc2cc1OCCCN1CCOCC1` was tested, and the “activity change, negative = viability loss” value was 1.07% (inactive). With `O=C(c1ccc(/C=C/c2n[nH]c3ccccc23)cc1)N1CCNCC1` the Potency was 24.3 µM (active). With `O=C(NCC(O)CO)c1ccncc1Nc1ccc(I)cc1F` (stereo not drawn) the “activity change, negative = viability loss” value was -2.76% (inactive). `CCS(=O)(=O)c1cccc(-c2cc(C(=O)NC3CCN(C)CC3)c(C)c3[nH]c4ncc(C)cc4c23)c1` was tested, and the Potency was 2.67 µM (active). In the case of `Cc1cnc(Nc2ccc(OCCN3CCCC3)cc2)nc1Nc1cccc(S(=O)(=O)NC(C)(C)C)c1`, the Potency is reported as 24.3 µM (active). With `CN(C)c1ccc(-c2nc3ncc(Cl)c(N4CCN(CC(=O)Nc5nccs5)CC4)c3[nH]2)cc1` the “activity change, negative = viability loss” value was -24.9% [at 19.5 µM] (inactive). With `OC[C@H]1O[C@@H](n2cnc3c(=S)nc[nH]c32)[C@H](O)[C@@H]1O` the Potency was 4.85 µM (active). `CC(C)Oc1ccc(C(=O)NC(CNC(=O)CN(C)C)Cc2ccc(-c3cn4cccc(C(C)O)c4n3)cc2)cc1Cl` (stereo not drawn) was tested, and the Potency was 0.544 µM (active). In the case of `CCC1C(=O)N(C)c2cnc(Nc3ccc(C(=O)NC4CCC(N5CCN(CC6CC6)CC5)CC4)cc3OC)nc2N1C(C)C` (stereo not drawn), the Potency is reported as 0.0611 µM (active). In the case of `CCCCN(CCCC)CC(O)c1cc(Cl)cc2c1-c1ccc(Cl)cc1/C2=C/c1ccc(Cl)cc1` (stereo not drawn), the “activity change, negative = viability loss” value is reported as 10.7% (inactive). With `CN[C@@H](C)C(=O)N[C@H]1CN(C(=O)CC(C)C)CC[C@H]2CC[C@@H](C(=O)NC(c3ccccc3)c3ccccc3)N2C1=O` the “activity change, negative = viability loss” value was 14.6% (inactive). With `O=C(CCCCCCC(=O)Nc1ccccc1)NO` the Potency was 2.43 µM (active). `Cc1cc(Nc2nc(N[C@@H](C)c3ccc(F)cc3)c(C#N)cc2F)n[nH]1` was tested, and the Potency was 19.3 µM (active). `COc1cc2c(cc1-c1c(C)noc1C)ncc1[nH]c(=O)n(C(C)c3ccccn3)c12` (stereo not drawn) was tested, and the Potency was 3.06 µM (active). For `Nc1ccccc1NC(=O)c1ccc(CNC(=O)OCc2cccnc2)cc1`, the Potency was 3.85 µM (active).

— PubChem BioAssay AID1345085 (National Center for Advancing Translational Sciences (NCATS), 2018)
% is scaled to controls: 0 for no effect and ±100 for the full control effect; potency is read from the fitted curve at half-maximal effect.
Also: nearly all actives have a fitted effect of over 55% in size.
